# Assay outcomes from PubChem BioAssay.
# PostGolgi ctrl = growth of the yeast control strain, post-Golgi counter-screen. efflux-deficient yeast background strain, growth absorbance A615, 16 h. inhibition, % at 10 µM. 98,000 compounds, 5% hits. AID 738
# PostGolgi yeast = growth inhibition of a yeast mutant, post-Golgi transport screen. post-Golgi transport phenotypic cell assay. inhibition, % at 10 µM. 98,000 compounds, 0.9% hits. AID 739;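 note: yeast cells grown in 1536-well plates; yeast grown about 18 h at 30C before absorbance read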
# CYP2C9 inh = human CYP2C9 inhibition | CYP2C9 Supersomes, luciferin-H conversion, luminescence | inhibition, % at 5 µM | 96,000 compounds, 20% hits;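 active = blocking of liver enzyme CYP2C9 beyond about 50% at 5 µM, limit read from the data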
# CYP2C19 act = cytochrome P450 2C19 (human) activation; recombinant CYP2C19, luciferin-H EGE luminescence; active compounds read high; 0 = fully inhibited enzyme, 1 = untreated enzyme; 96,000 tested, under 10 active; activation factor at 5 µM;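 active = activation factor of at least 2 at 5 µM in the primary screen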
# Target sequence (P33261 whole entry, looked up): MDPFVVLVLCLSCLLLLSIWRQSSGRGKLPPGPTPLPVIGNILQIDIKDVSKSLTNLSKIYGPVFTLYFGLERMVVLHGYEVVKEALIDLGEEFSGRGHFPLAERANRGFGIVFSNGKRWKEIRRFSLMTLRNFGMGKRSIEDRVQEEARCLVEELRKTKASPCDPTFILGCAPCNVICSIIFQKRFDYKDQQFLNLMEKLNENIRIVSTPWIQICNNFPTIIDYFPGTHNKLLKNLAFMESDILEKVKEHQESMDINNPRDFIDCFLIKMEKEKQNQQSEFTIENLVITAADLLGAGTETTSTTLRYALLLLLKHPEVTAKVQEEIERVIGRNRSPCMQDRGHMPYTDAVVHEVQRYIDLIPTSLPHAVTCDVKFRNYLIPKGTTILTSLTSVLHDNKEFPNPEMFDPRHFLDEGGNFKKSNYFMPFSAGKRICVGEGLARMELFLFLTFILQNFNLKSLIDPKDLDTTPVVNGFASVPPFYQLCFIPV
# CYP2C9 act = activators of human CYP2C9; P11712; recombinant CYP2C9, luciferin-H conversion, luminescence; active compounds read high; factor 1 = untreated enzyme, 0 = blocked; activation factor at 5 µM; 96,000 compounds, 1.4% hits;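 active = activation factor of 2 or more for CYP2C9 at a 5 µM dose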
# CYP2C19 inhib = blocks human cytochrome P450 2C19; P33261; CYP2C19 Supersomes, luciferin-H EGE luminescence, 30 min; inhibition, % at 5 µM; 96,000 compounds, 21% hits; AID 778;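 active = CYP2C19 inhibition above a set limit at 5 µM in the primary screen, cut at about 50% in these data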
# A number is an active result; - = inactive; . = no result shown. Compounds with a hit are over-represented: about 32% of the library has one in this group of screens. Cut-off read from the data, not from the text of the source, unless noted: active = inhibition above about 30%; inactive = the rest.
SMILES,PostGolgi ctrl,PostGolgi yeast,CYP2C9 inh,CYP2C19 act,CYP2C9 act,CYP2C19 inhib
COC(=O)c1ccc(=O)n(-c2ccc(OC)cc2)c1,-,-,-,-,-,-
O=C(CCCOc1ccccc1)Nc1ccc2c(c1)OCCO2,-,-,55,-,-,81
COc1ccccc1N1CCN(C(=O)c2cc3sccc3n2C)CC1,-,-,-,-,-,66
CCOC(=O)CSc1nnc(CSc2nc3sc4c(c3c(=O)[nH]2)CCC4)n1C,-,-,-,-,-,-
Cc1cccc(NC(=O)CN(C)S(=O)(=O)c2cnc[nH]2)c1,-,-,93.0,-,-,89.6
CCN1CCN(c2ccc(NC(=O)c3cccnc3)cc2Cl)CC1,-,-,-,-,-,-
CC1(C)CC(=O)C2=C(C1)OC(N)=C(C#N)C21CCC2(CC1)OCCO2,-,-,-,-,-,-
Cc1cccnc1NC(=S)NC(=O)/C=C/c1ccco1,-,-,-,-,-,-
CC1=C(C(=O)OCc2ccccc2)C(c2cccnc2)c2c(n(C)c(=O)n(C)c2=O)N1 (stereo not given),-,-,60,-,-,94
COc1ccc(C(=O)c2ccc(OC)c(OC)c2)cc1,-,-,-,-,-,-
O=S(=O)(c1ccc2c(c1)oc1ccccc12)N1CCOCC1,-,-,-,-,-,-
O=C(N/N=C/c1cccc(C(F)(F)F)c1)C1CCN(c2ncc(C(F)(F)F)cc2Cl)CC1,-,-,-,-,-,-
COc1ccc(CNc2nc(NCc3ccc(OC)c(OC)c3)n(C(=O)c3cccs3)n2)cc1OC,-,-,71.4,-,-,-
Cc1cc(=O)c(C(=O)O)cn1Nc1ccc(Cl)cc1,-,-,-,-,-,-
CCOC(=O)N1CCC(Nc2ncnc3c2cnn3-c2ccc(Cl)cc2)CC1,-,-,-,-,-,-
O=C(O)c1ccccc1C(=O)NCc1ccccc1,-,-,-,-,-,-
CCN1C(=O)c2cccc3c(S(=O)(=O)Nc4ccncc4)ccc1c23,-,-,66,-,-,-
Cc1nc(=O)c(-c2ccccc2)c(C)n1-c1ccccc1C(=O)O,-,-,-,-,-,-
Cn1[nH]c(=O)c(Cl)c(Cl)c1=O,-,-,-,-,-,-
O=C(CC1CCCCC1)OCn1nnc2ccccc2c1=O,-,-,-,-,-,69
CC(C)CCNC(=O)CCCOc1ccccc1,-,-,-,-,-,54.3
NC(=O)C1CCN(c2nc(C3CC3)nc3c2nnn3Cc2ccccc2Cl)CC1,-,-,-,-,-,-
Oc1ccc(N2CCN(C(c3ccncc3)c3nnnn3C3CCCC3)CC2)cc1 (stereo not given),-,-,-,-,-,52
COc1ccc(OC)c(NC(=O)CSc2nnc(N)s2)c1,-,-,-,-,-,50
O=C(c1ccccc1)c1cn[nH]c1-c1ccccc1O,-,-,-,-,-,-
SMILES,PostGolgi ctrl,PostGolgi yeast,CYP2C9 inh,CYP2C19 act,CYP2C9 act,CYP2C19 inhib
Cc1ccccc1CNC(=O)Nc1cccs1,-,-,-,-,-,72
CCc1nc2ccccc2c(C(=O)OCCN2C(=O)c3ccccc3C2=O)c1C,-,-,57,-,-,76
Cc1cccc(NC(=O)C2CCN(c3nccc(C)n3)CC2)c1,-,-,-,-,-,70
CC1c2[nH]c3ccccc3c2CCN1S(C)(=O)=O (stereo not given),-,-,-,-,-,97.7
O=C(NC12CC3CC(CC(C3)C1)C2)c1ccc(COc2ccc(Cl)cc2[N+](=O)[O-])o1,50.8,-,74.7,-,-,-
COc1cc(/C=C/C(=O)N2CCN(CC(O)COc3ccccc3)CC2)cc(OC)c1OC (stereo not given),-,-,-,-,-,-
Cc1cc(C)c(OCC(=O)Nc2ccc3c(c2)OCO3)cc1C,-,-,-,-,-,-
Cc1cc(NC(=O)CSc2nc3c(c(-c4cccnc4)c2C#N)CCC3)no1,-,-,-,-,-,-
Cc1ccc2nc(SCc3nnc(-c4ccccc4Br)o3)[nH]c2c1,-,-,75,-,-,83
O=c1cc(-c2ccccc2)n(S(=O)(=O)c2ccccc2)o1,-,-,-,-,-,52.2
O=C(CCc1nc(-c2ccccc2F)no1)NCCN1CCc2ccccc2C1,-,-,-,-,-,60.2
